# In PMC7862700, “An all-to-all approach to the identification of sequence-specific readers for epigenetic DNA modifications on cytosine”:
# Tests used:
# Assay in all cases: DAPPL (digital affinity profiling via proximity ligation, sequencing); 10 mM Tris-HCl pH 7.5, 50 mM NaCl, 1 mM DTT, 4% glycerol, room temperature, 30 min; GST-TFs on glutathione beads, 16-mer random dsDNA library, 0.1% formaldehyde crosslink after washing; high values mean tight binding
# Conditions in all cases: protein: recombinant; tags: N-terminal GST; dsDNA, one strand shown
# [1] = target: T1, FLI1 (Homo sapiens, UniProt Q01543 1-452)
# T1 sequence: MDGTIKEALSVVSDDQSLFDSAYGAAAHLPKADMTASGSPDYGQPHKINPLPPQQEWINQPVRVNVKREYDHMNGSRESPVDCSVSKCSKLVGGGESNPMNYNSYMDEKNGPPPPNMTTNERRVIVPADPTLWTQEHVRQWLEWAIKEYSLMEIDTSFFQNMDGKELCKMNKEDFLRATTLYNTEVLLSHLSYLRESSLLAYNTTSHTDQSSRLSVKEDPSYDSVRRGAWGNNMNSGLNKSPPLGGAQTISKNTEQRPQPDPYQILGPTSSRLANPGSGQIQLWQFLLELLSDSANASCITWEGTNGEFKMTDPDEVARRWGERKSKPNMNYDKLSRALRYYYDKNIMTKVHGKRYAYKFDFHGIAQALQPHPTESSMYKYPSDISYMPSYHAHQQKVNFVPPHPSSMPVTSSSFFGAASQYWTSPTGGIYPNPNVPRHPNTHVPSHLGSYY
# In short: (§1)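 Pools were built from human transcription factors expressed in yeast as GST fusions, captured on glutathione beads and DNA-barcoded, along with a tag-only sample. Incubation with 200 nmole of a 16-mer random double-stranded DNA library lasted 30 min at room temperature in Tris/NaCl/DTT/glycerol buffer, and was followed by washing, 0.1% formaldehyde crosslinking, proximity ligation, PCR amplification and Illumina NextSeq500 sequencing. Binding signal is the quotient of each hexamer's read frequency for a factor and its frequency for the tag-only sample.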
# [2] = target: T2, ELK1 (Homo sapiens, UniProt P19419 1-428)
# T2 sequence: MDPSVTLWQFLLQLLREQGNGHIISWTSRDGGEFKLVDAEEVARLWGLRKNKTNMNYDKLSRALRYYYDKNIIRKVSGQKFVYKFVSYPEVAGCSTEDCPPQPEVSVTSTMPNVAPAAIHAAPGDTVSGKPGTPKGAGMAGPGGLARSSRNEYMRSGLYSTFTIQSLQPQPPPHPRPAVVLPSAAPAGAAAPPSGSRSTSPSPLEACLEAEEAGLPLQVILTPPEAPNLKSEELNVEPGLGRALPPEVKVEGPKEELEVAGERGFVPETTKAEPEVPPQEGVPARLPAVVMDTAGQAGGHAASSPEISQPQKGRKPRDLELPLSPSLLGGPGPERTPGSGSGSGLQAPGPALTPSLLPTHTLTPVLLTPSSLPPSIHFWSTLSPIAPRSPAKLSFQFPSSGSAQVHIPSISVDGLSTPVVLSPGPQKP
# In short: as §1
# [3] = target: T3, GABPA (Homo sapiens, UniProt Q06546 1-454)
# T3 sequence: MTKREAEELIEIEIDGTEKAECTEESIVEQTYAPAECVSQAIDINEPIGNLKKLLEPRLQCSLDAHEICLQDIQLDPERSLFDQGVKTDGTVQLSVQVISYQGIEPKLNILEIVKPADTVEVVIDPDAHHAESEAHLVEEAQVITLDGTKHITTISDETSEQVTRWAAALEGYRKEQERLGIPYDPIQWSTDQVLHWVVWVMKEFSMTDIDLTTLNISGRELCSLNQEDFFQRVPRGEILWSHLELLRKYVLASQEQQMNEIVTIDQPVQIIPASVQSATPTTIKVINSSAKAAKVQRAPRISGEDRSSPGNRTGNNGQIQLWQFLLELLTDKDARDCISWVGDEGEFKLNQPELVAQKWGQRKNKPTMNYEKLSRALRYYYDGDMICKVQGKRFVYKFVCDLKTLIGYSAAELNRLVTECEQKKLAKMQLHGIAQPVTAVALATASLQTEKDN
# In short: as §1
# [4] = target: T4, ERG (Homo sapiens, UniProt P11308 1-479)
# T4 sequence: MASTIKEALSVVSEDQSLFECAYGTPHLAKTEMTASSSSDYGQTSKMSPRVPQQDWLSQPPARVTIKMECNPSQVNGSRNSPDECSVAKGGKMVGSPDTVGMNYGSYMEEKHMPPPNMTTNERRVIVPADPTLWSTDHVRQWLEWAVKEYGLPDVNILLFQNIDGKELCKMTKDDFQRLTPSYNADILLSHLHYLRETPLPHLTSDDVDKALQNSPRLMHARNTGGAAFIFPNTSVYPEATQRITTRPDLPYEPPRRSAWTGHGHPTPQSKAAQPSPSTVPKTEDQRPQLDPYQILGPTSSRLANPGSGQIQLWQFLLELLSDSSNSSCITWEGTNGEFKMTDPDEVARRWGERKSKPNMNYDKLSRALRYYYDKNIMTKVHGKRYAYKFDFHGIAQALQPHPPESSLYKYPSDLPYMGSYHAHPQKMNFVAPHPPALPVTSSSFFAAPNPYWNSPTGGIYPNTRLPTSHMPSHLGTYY
# In short: as §1
# [5] = target: ELF1 (Homo sapiens, UniProt P32519 1-619)
# Chain of ELF1 (P32519 whole entry): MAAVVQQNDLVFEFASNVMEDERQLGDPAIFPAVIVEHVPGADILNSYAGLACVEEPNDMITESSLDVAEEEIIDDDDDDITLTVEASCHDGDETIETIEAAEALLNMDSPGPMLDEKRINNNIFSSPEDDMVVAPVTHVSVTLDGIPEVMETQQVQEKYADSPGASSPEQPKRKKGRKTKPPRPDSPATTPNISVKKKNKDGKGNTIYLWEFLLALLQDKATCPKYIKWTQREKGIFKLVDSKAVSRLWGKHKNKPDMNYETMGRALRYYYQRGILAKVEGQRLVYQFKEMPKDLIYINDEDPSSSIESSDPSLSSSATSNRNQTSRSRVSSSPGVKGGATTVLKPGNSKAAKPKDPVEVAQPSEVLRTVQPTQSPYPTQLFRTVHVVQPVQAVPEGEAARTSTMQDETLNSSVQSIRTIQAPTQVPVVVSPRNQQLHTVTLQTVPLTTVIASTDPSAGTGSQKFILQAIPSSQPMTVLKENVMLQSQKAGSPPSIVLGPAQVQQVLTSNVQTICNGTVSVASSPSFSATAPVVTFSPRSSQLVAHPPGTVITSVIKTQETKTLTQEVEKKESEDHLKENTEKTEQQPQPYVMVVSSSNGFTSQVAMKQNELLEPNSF
# In short: as §1
# [6] = target: T5, EHF (Homo sapiens, UniProt Q9NZC4 1-300)
# T5 sequence: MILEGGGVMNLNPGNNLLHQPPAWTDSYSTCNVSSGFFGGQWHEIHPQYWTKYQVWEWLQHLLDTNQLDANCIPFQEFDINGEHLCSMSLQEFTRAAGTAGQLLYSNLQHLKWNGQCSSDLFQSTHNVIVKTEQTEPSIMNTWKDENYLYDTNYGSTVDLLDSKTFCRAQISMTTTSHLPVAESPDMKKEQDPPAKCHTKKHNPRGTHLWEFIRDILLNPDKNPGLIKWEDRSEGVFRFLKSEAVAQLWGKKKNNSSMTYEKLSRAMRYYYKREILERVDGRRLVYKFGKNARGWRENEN
# In short: as §1
# [7] = target: SPI1 (Homo sapiens, UniProt P17947 1-270)
# In short: as §1
# [8] = target: SPIB (Homo sapiens, UniProt Q01892 1-262)
# Chain of SPIB (Q01892 whole entry): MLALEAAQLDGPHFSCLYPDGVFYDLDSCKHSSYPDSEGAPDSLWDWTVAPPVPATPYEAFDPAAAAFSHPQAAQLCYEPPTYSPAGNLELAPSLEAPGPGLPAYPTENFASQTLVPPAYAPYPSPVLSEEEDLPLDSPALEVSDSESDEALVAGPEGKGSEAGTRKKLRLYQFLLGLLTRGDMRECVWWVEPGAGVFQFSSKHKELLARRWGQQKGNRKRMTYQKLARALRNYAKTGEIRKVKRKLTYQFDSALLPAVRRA
# In short: as §1
# [9] = target: T6, FEV (Homo sapiens, UniProt Q99581 1-238)
# T6 sequence: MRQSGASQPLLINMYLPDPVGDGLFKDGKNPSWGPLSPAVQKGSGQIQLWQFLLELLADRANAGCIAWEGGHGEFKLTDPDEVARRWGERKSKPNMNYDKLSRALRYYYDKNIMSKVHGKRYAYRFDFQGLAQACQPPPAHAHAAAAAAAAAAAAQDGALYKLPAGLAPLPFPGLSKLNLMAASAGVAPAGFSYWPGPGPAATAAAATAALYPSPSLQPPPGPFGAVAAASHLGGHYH
# In short: as §1
# [10] = target: ETV5 (Homo sapiens, UniProt P41161 1-510)
# Chain of ETV5 (P41161 whole entry): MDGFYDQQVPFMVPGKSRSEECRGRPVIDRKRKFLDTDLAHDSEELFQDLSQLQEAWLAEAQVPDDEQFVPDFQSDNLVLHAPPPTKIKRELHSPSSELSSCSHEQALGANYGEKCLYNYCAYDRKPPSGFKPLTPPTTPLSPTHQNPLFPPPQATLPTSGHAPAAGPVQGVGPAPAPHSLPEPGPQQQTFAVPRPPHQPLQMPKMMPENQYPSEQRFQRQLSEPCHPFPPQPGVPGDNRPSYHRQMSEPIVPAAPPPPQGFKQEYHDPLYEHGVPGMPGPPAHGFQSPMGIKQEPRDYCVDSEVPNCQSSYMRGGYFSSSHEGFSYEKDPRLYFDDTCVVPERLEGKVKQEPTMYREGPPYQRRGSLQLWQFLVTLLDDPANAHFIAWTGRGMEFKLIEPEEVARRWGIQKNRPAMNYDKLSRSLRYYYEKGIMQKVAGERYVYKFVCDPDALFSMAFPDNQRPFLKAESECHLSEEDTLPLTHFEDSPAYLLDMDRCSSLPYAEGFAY
# In short: as §1
# [11] = target: ELF4 (Homo sapiens, UniProt Q99607 1-663)
# Chain of ELF4 (Q99607 whole entry): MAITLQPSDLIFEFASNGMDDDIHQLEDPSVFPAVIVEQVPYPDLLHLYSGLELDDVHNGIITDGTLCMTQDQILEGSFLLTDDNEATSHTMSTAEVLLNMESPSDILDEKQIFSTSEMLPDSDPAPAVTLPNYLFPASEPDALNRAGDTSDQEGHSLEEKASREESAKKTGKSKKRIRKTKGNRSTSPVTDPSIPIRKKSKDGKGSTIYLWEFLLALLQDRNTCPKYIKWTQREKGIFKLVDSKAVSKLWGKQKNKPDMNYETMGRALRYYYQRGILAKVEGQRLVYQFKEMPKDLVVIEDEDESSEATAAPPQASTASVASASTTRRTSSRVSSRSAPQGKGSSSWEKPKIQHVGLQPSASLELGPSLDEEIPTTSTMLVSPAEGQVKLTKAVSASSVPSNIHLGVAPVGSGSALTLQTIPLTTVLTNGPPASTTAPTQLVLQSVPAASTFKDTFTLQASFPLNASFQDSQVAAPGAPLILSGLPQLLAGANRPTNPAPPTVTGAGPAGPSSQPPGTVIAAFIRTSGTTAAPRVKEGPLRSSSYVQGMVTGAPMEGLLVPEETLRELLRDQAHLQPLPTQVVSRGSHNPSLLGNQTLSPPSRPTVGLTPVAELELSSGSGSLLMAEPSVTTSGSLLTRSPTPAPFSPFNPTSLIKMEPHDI
# In short: as §1
# [12] = target: T7, ETV2 (Homo sapiens, UniProt O00321 1-342)
# T7 sequence: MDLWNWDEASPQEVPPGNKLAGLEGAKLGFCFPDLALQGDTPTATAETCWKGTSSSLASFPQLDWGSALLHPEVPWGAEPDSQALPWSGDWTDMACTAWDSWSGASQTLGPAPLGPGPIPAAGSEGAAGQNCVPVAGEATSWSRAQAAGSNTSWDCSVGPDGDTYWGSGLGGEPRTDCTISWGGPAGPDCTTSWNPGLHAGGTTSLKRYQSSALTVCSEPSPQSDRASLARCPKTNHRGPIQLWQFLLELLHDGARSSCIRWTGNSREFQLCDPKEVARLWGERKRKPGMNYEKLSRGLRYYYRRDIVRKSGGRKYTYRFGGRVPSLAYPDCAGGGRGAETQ
# In short: as §1
# [13] = target: T8, ELF3 (Homo sapiens, UniProt P78545 1-371)
# T8 sequence: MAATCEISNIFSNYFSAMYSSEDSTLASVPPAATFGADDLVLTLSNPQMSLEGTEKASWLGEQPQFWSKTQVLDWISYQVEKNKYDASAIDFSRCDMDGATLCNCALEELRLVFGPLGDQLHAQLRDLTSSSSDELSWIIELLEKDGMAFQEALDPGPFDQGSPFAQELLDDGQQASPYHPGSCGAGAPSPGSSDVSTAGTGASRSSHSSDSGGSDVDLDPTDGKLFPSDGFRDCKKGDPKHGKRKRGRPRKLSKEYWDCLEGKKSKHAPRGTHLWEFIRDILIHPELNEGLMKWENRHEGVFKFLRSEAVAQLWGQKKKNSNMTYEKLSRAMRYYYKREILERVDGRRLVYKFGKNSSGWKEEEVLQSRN
# In short: as §1
# [14] = target: ETV1 (Homo sapiens, UniProt P50549 1-477)
# Chain of ETV1 (P50549 whole entry): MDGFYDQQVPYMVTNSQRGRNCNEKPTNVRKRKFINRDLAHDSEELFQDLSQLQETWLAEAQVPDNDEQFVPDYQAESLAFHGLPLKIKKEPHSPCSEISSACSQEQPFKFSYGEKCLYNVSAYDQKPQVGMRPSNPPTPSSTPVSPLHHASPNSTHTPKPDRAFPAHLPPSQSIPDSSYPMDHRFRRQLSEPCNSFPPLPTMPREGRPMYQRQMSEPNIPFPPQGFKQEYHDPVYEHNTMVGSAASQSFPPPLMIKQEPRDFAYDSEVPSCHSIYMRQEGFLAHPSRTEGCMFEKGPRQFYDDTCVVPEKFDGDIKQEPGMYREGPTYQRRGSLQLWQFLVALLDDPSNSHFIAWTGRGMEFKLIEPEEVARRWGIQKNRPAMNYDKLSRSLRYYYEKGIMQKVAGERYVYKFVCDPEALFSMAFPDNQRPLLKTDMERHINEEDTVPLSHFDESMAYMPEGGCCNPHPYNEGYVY
# In short: as §1
# [15] = target: T9, ERF (Homo sapiens, UniProt P50548 1-548)
# T9 sequence: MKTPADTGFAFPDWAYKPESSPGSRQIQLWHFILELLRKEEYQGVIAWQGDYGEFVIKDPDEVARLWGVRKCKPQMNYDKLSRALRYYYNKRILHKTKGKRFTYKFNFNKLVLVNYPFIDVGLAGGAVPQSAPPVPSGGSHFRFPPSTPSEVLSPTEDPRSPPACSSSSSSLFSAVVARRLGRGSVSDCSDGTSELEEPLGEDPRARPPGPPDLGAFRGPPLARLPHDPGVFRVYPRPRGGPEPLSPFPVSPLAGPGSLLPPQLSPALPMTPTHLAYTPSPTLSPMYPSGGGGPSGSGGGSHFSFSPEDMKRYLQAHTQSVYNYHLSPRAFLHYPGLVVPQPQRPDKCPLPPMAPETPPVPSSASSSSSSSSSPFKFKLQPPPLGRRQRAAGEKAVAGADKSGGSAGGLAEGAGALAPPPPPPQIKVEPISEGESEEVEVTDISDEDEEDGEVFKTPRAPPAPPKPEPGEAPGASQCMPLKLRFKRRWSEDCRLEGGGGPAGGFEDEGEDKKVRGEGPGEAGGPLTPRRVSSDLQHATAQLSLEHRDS
# In short: as §1
# [16] = target: T10, ETV3L (Homo sapiens, UniProt Q6ZN32 1-361)
# T10 sequence: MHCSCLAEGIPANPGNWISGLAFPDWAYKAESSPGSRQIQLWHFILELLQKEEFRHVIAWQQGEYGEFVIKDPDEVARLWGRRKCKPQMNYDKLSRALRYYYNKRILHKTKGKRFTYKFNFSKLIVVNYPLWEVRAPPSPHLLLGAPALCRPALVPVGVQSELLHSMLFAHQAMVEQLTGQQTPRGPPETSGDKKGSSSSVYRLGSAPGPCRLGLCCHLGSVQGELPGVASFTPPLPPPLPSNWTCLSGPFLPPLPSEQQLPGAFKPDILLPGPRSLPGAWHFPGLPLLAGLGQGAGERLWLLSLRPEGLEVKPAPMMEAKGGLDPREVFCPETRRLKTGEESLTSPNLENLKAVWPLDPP
# In short: as §1
# [17] = target: T11, ETS2 (Homo sapiens, UniProt P15036 1-469)
# T11 sequence: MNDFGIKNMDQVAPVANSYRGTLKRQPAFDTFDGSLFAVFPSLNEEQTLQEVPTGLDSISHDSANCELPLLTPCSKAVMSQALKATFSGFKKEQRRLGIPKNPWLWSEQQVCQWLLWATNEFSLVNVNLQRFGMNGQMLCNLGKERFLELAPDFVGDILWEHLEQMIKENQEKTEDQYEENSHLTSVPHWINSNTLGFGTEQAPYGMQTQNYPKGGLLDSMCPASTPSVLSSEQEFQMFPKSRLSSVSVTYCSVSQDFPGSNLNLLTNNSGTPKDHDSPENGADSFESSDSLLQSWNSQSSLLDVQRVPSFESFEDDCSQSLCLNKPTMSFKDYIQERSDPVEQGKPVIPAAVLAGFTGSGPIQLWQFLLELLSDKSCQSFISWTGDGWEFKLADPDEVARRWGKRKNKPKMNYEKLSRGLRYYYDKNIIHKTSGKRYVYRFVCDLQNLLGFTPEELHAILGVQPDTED
# In short: as §1
# [18] = target: T12, ETV7 (Homo sapiens, UniProt Q9Y603 1-341)
# T12 sequence: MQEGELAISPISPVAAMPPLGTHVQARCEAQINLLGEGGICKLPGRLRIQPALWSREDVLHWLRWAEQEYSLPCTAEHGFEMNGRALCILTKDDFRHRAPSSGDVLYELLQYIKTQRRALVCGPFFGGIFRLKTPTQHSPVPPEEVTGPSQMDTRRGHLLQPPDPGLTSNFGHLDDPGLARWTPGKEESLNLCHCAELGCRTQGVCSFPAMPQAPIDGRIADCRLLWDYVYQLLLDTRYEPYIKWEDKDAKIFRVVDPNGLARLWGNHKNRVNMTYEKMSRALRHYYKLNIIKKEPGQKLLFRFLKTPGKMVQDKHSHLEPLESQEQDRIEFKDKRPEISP
# In short: as §1
# [19] = target: T13, ETV3 (Homo sapiens, UniProt P41162-2 1-143)
# T13 sequence: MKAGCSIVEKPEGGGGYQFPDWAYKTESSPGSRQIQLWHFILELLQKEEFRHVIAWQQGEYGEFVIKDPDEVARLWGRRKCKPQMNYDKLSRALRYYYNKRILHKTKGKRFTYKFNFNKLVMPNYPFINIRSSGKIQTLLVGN
# In short: as §1
# [20] = target: ETV6 (Homo sapiens, UniProt P41212 1-452)
# Chain of ETV6 (P41212 whole entry): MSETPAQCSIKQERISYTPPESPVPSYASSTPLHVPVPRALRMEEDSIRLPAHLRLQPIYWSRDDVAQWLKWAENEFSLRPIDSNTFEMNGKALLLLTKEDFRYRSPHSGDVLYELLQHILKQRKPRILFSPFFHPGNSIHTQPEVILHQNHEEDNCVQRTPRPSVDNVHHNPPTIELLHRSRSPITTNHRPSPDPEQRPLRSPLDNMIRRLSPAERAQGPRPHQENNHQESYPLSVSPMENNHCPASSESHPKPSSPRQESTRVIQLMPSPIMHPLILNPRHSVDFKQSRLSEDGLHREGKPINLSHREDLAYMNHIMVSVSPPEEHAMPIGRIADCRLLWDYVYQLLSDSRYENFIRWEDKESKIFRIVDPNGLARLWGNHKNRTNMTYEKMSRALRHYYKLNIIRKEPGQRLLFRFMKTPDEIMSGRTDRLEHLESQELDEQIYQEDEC
# In short: as §1
sequence,measurement,setting,value
AACTGA,binding signal,[1],"1.07 fold enrichment (6-mer frequency, TF over GST control)"
same,binding signal,[2],"1.08 fold enrichment (6-mer frequency, TF over GST control)"
same,binding signal,[3],"1.08 fold enrichment (6-mer frequency, TF over GST control)"
same,binding signal,[4],"1.11 fold enrichment (6-mer frequency, TF over GST control)"
same,binding signal,[5],"1.13 fold enrichment (6-mer frequency, TF over GST control)"
same,binding signal,[6],"1.1 fold enrichment (6-mer frequency, TF over GST control)"
same,binding signal,[7],"1.13 fold enrichment (6-mer frequency, TF over GST control)"
same,binding signal,[8],"1.15 fold enrichment (6-mer frequency, TF over GST control)"
same,binding signal,[9],"1.15 fold enrichment (6-mer frequency, TF over GST control)"
same,binding signal,[10],"1.11 fold enrichment (6-mer frequency, TF over GST control)"
same,binding signal,[11],"1.05 fold enrichment (6-mer frequency, TF over GST control)"
same,binding signal,[12],"1.07 fold enrichment (6-mer frequency, TF over GST control)"
same,binding signal,[13],"1.12 fold enrichment (6-mer frequency, TF over GST control)"
same,binding signal,[14],"1.16 fold enrichment (6-mer frequency, TF over GST control)"
same,binding signal,[15],"1.08 fold enrichment (6-mer frequency, TF over GST control)"
same,binding signal,[16],"1.09 fold enrichment (6-mer frequency, TF over GST control)"
same,binding signal,[17],"1.16 fold enrichment (6-mer frequency, TF over GST control)"
same,binding signal,[18],"1.05 fold enrichment (6-mer frequency, TF over GST control)"
same,binding signal,[19],"1.06 fold enrichment (6-mer frequency, TF over GST control)"
same,binding signal,[20],"1.1 fold enrichment (6-mer frequency, TF over GST control)"
